This note sets out measurements from PMC11006913.

Common to all, as to test: PBM; 200 nM protein, PBS
What all share (conditions): dsDNA, one strand shown

The target in assay [1] is HESX1 (Homo sapiens, UniProt Q9UBX0 95-180, R165K).
The target in assay [2] is HESX1 (Homo sapiens, UniProt Q9UBX0 95-180).
In assay [3] the target is HESX1 (Homo sapiens, UniProt Q9UBX0 95-180, R109Q).
In assay [4] the target is HESX1 (Homo sapiens, UniProt Q9UBX0 95-180, P111T).
Assay [5] concerns the target HESX1 (Homo sapiens, UniProt Q9UBX0 95-180, F115L).
Assay [6] concerns the target HOXB4 (Homo sapiens, UniProt P17483 148-234).
The target of assay [7] is HOXA4 (Homo sapiens, UniProt Q00056 201-287, W262R).
The target in assay [8] is HOXA2 (Homo sapiens, UniProt O43364 129-215, R185T).
The target in assay [9] is HOXA4 (Homo sapiens, UniProt Q00056 201-287, R217L).
Assay [10] has as its target HOXB4 (Homo sapiens, UniProt P17483 148-234, V174I).
The target in assay [11] is HOXA2 (Homo sapiens, UniProt O43364 129-215, R185K).
The target of assay [12] is HOXA4 (Homo sapiens, UniProt Q00056 201-287).
Assay [13] concerns the target VAX1 (Homo sapiens, UniProt Q5SQQ9 86-172).
Assay [14] concerns the target VAX1 (Homo sapiens, UniProt Q5SQQ9 86-172, T142I).
The target of assay [15] is HOXA2 (Homo sapiens, UniProt O43364 129-215, Y150S).
In assay [16] the target is HOXA4 (Homo sapiens, UniProt Q00056 201-287, W262F).
For assay [17], the target named is HOXA2 (Homo sapiens, UniProt O43364 129-215).
Assay [18] deals with VAX1 (Homo sapiens, UniProt Q5SQQ9 86-172, K157R).
In assay [19] the target is T1, VENTX (Homo sapiens, UniProt O95231 78-163, R121Q).
T1 sequence: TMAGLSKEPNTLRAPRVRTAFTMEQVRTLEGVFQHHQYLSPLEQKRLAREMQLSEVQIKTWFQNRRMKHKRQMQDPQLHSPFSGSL

In assay [20] the target is T2, VENTX (Homo sapiens, UniProt O95231 78-163, Y115F).
T2 sequence: T1 sequence with Y38F, Q44R

Positions count from the first letter of the chain named.

HOXB4 (Homo sapiens, UniProt P17483 148-234), sequence (P17483 148-234): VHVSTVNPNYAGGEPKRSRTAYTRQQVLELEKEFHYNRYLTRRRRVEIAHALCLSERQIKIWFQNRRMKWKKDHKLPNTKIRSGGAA
HESX1 (Homo sapiens, UniProt Q9UBX0 95-180), sequence (Q9UBX0 95-180): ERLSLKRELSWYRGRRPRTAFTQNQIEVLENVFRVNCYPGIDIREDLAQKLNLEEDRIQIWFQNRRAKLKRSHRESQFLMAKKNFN
HESX1 (Homo sapiens, UniProt Q9UBX0 95-180, F115L), sequence (Q9UBX0 95-180 F115L): as the sequence (Q9UBX0 95-180) above, with F21L counted along it
HOXA4 (Homo sapiens, UniProt Q00056 201-287, W262R), sequence (Q00056 201-287 W262R): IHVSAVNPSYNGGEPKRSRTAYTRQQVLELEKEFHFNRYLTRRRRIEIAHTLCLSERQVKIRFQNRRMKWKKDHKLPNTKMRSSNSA
HESX1 (Homo sapiens, UniProt Q9UBX0 95-180, P111T), sequence (Q9UBX0 95-180 P111T): as the sequence (Q9UBX0 95-180) above, with P17T counted along it
HOXA2 (Homo sapiens, UniProt O43364 129-215, R185T), sequence (O43364 129-215 R185T): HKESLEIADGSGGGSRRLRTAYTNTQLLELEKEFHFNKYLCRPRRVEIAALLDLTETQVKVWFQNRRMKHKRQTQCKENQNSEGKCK
HOXA4 (Homo sapiens, UniProt Q00056 201-287), sequence (Q00056 201-287): as the sequence (Q00056 201-287 W262R) above, with R62W counted along it
HOXB4 (Homo sapiens, UniProt P17483 148-234, V174I), sequence (P17483 148-234 V174I): as the sequence (P17483 148-234) above, with V27I counted along it
HOXA4 (Homo sapiens, UniProt Q00056 201-287, W262F), sequence (Q00056 201-287 W262F): as the sequence (Q00056 201-287 W262R) above, with R62F counted along it
HOXA2 (Homo sapiens, UniProt O43364 129-215, R185K), sequence (O43364 129-215 R185K): as the sequence (O43364 129-215 R185T) above, with T57K counted along it
HESX1 (Homo sapiens, UniProt Q9UBX0 95-180, R165K), sequence (Q9UBX0 95-180 R165K): as the sequence (Q9UBX0 95-180) above, with R71K counted along it
HESX1 (Homo sapiens, UniProt Q9UBX0 95-180, R109Q), sequence (Q9UBX0 95-180 R109Q): as the sequence (Q9UBX0 95-180) above, with R15Q counted along it
HOXA2 (Homo sapiens, UniProt O43364 129-215, Y150S), sequence (O43364 129-215 Y150S): as the sequence (O43364 129-215 R185T) above, with Y22S, T57R counted along it
HOXA4 (Homo sapiens, UniProt Q00056 201-287, R217L), sequence (Q00056 201-287 R217L): as the sequence (Q00056 201-287 W262R) above, with R17L, R62W counted along it
HOXA2 (Homo sapiens, UniProt O43364 129-215), sequence (O43364 129-215): as the sequence (O43364 129-215 R185T) above, with T57R counted along it
VAX1 (Homo sapiens, UniProt Q5SQQ9 86-172), sequence (Q5SQQ9 86-172): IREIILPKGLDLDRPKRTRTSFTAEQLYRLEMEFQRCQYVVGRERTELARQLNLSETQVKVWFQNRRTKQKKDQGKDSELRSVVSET
VAX1 (Homo sapiens, UniProt Q5SQQ9 86-172, K157R), sequence (Q5SQQ9 86-172 K157R): as the sequence (Q5SQQ9 86-172) above, with K72R counted along it
VAX1 (Homo sapiens, UniProt Q5SQQ9 86-172, T142I), sequence (Q5SQQ9 86-172 T142I): as the sequence (Q5SQQ9 86-172) above, with T57I counted along it

Consider AATACATA, for which the binding signal was 7.62 upbm affinity estimate (log intensity, higher = more binding, comparable within an allelic series) with HESX1 [1]; 7.7 upbm affinity estimate (log intensity, higher = more binding, comparable within an allelic series) with HESX1 [2]; 7.3 upbm affinity estimate (log intensity, higher = more binding, comparable within an allelic series) in the assay with HESX1 [3]; 7.6 upbm affinity estimate (log intensity, higher = more binding, comparable within an allelic series) with HESX1 [4]; 7.4 upbm affinity estimate (log intensity, higher = more binding, comparable within an allelic series) with HESX1 [5].
For CCGGTCAG, the binding signal with HESX1 [1] is 6.41 upbm affinity estimate (log intensity, higher = more binding, comparable within an allelic series); with HESX1 [2], 6.5 upbm affinity estimate (log intensity, higher = more binding, comparable within an allelic series); with HESX1 [3], 6.57 upbm affinity estimate (log intensity, higher = more binding, comparable within an allelic series); with HESX1 [4] it was 6.6 upbm affinity estimate (log intensity, higher = more binding, comparable within an allelic series); with HESX1 [5], 6.53 upbm affinity estimate (log intensity, higher = more binding, comparable within an allelic series).
AATCATTA: the binding signal was 13.2 upbm affinity estimate (log intensity, higher = more binding, comparable within an allelic series) with HOXB4 [6]; 10.7 upbm affinity estimate (log intensity, higher = more binding, comparable within an allelic series) with HOXA4 [7]; 12.4 upbm affinity estimate (log intensity, higher = more binding, comparable within an allelic series) with HOXA2 [8]; 12.3 upbm affinity estimate (log intensity, higher = more binding, comparable within an allelic series) in the assay with HOXA4 [9]; 13.8 upbm affinity estimate (log intensity, higher = more binding, comparable within an allelic series) with HOXB4 [10]; 13.2 upbm affinity estimate (log intensity, higher = more binding, comparable within an allelic series) with HOXA2 [11]. The binding signal is 13.9 upbm affinity estimate (log intensity, higher = more binding, comparable within an allelic series) with HOXA4 [12]; 12.7 upbm affinity estimate (log intensity, higher = more binding, comparable within an allelic series) with VAX1 [13]; 12.6 upbm affinity estimate (log intensity, higher = more binding, comparable within an allelic series) with VAX1 [14]; 10.8 upbm affinity estimate (log intensity, higher = more binding, comparable within an allelic series) in the assay with HOXA2 [15]; 11.6 upbm affinity estimate (log intensity, higher = more binding, comparable within an allelic series) with HOXA4 [16]; 12.1 upbm affinity estimate (log intensity, higher = more binding, comparable within an allelic series) with HOXA2 [17]. The binding signal with VAX1 [18] was 12.4 upbm affinity estimate (log intensity, higher = more binding, comparable within an allelic series).
Regarding CGCAGGCG, the binding signal was 7.74 upbm affinity estimate (log intensity, higher = more binding, comparable within an allelic series) with HOXB4 [6] and 7.65 upbm affinity estimate (log intensity, higher = more binding, comparable within an allelic series) with HOXB4 [10].
As to ATTAATGG, the binding signal with HOXB4 [6] is 13.4 upbm affinity estimate (log intensity, higher = more binding, comparable within an allelic series); with VENTX [19], 12.2 upbm affinity estimate (log intensity, higher = more binding, comparable within an allelic series); with HOXA4 [7] it was 10.7 upbm affinity estimate (log intensity, higher = more binding, comparable within an allelic series); with VENTX [20] it was 11.8 upbm affinity estimate (log intensity, higher = more binding, comparable within an allelic series); with HOXA2 [8] it was 12.6 upbm affinity estimate (log intensity, higher = more binding, comparable within an allelic series); in the assay with HOXA4 [9], 12.2 upbm affinity estimate (log intensity, higher = more binding, comparable within an allelic series). For the same sequence, the binding signal with HOXB4 [10] was 14.1 upbm affinity estimate (log intensity, higher = more binding, comparable within an allelic series); with HOXA2 [11] it was 13.4 upbm affinity estimate (log intensity, higher = more binding, comparable within an allelic series); with HOXA4 [12], 13.9 upbm affinity estimate (log intensity, higher = more binding, comparable within an allelic series); with VAX1 [13] it was 13 upbm affinity estimate (log intensity, higher = more binding, comparable within an allelic series); with VAX1 [14], 12.6 upbm affinity estimate (log intensity, higher = more binding, comparable within an allelic series); with HOXA2 [15], 11.1 upbm affinity estimate (log intensity, higher = more binding, comparable within an allelic series). The binding signal with HOXA4 [16] was 11.6 upbm affinity estimate (log intensity, higher = more binding, comparable within an allelic series); in the assay with HOXA2 [17] it was 12.3 upbm affinity estimate (log intensity, higher = more binding, comparable within an allelic series); with VAX1 [18], 12.5 upbm affinity estimate (log intensity, higher = more binding, comparable within an allelic series).
Turning to AGGTGGCC, the binding signal was 6.42 upbm affinity estimate (log intensity, higher = more binding, comparable within an allelic series) with HESX1 [1]; 6.42 upbm affinity estimate (log intensity, higher = more binding, comparable within an allelic series) in the assay with HESX1 [2]; 6.5 upbm affinity estimate (log intensity, higher = more binding, comparable within an allelic series) with HESX1 [3]; 6.47 upbm affinity estimate (log intensity, higher = more binding, comparable within an allelic series) with HESX1 [4]; 6.46 upbm affinity estimate (log intensity, higher = more binding, comparable within an allelic series) with HESX1 [5].
For AGCCTCGC, the binding signal was 6.43 upbm affinity estimate (log intensity, higher = more binding, comparable within an allelic series) with HESX1 [1]; 6.5 upbm affinity estimate (log intensity, higher = more binding, comparable within an allelic series) with HESX1 [2]; 6.45 upbm affinity estimate (log intensity, higher = more binding, comparable within an allelic series) with HESX1 [3]; 6.49 upbm affinity estimate (log intensity, higher = more binding, comparable within an allelic series) with HESX1 [4]; 6.46 upbm affinity estimate (log intensity, higher = more binding, comparable within an allelic series) in the assay with HESX1 [5].
Take CATTAGAG: the binding signal in the assay with HESX1 [1] is 8.32 upbm affinity estimate (log intensity, higher = more binding, comparable within an allelic series); with HESX1 [2], 8.46 upbm affinity estimate (log intensity, higher = more binding, comparable within an allelic series); with HESX1 [5] it was 6.84 upbm affinity estimate (log intensity, higher = more binding, comparable within an allelic series).
With GTCATAAC, the binding signal was 7.26 upbm affinity estimate (log intensity, higher = more binding, comparable within an allelic series) with HESX1 [1]; 7.28 upbm affinity estimate (log intensity, higher = more binding, comparable within an allelic series) in the assay with HESX1 [2]; 7.2 upbm affinity estimate (log intensity, higher = more binding, comparable within an allelic series) with HESX1 [4].
On to CAGGGGGC, for which the binding signal is 7.45 upbm affinity estimate (log intensity, higher = more binding, comparable within an allelic series) with HOXB4 [6]; 7.88 upbm affinity estimate (log intensity, higher = more binding, comparable within an allelic series) with VENTX [19]; 7.91 upbm affinity estimate (log intensity, higher = more binding, comparable within an allelic series) in the assay with VENTX [20]; 7.09 upbm affinity estimate (log intensity, higher = more binding, comparable within an allelic series) with HOXA2 [8]; 7.54 upbm affinity estimate (log intensity, higher = more binding, comparable within an allelic series) with HOXB4 [10]; 10.1 upbm affinity estimate (log intensity, higher = more binding, comparable within an allelic series) with HOXA2 [11]. For the same sequence, the binding signal is 10.3 upbm affinity estimate (log intensity, higher = more binding, comparable within an allelic series) with HOXA2 [15] and 7.35 upbm affinity estimate (log intensity, higher = more binding, comparable within an allelic series) in the assay with HOXA2 [17].
Turning to CGATATTA, the binding signal in the assay with HESX1 [1] was 8.16 upbm affinity estimate (log intensity, higher = more binding, comparable within an allelic series); with HESX1 [2], 8.27 upbm affinity estimate (log intensity, higher = more binding, comparable within an allelic series); in the assay with HESX1 [4], 7.74 upbm affinity estimate (log intensity, higher = more binding, comparable within an allelic series).
Turning to TAACGATA, the binding signal in the assay with HESX1 [1] was 7.67 upbm affinity estimate (log intensity, higher = more binding, comparable within an allelic series); with HESX1 [2], 7.8 upbm affinity estimate (log intensity, higher = more binding, comparable within an allelic series); with HESX1 [4] it was 7.53 upbm affinity estimate (log intensity, higher = more binding, comparable within an allelic series).
Take CAGGACCC: the binding signal in the assay with HOXB4 [6] was 7.14 upbm affinity estimate (log intensity, higher = more binding, comparable within an allelic series); with HOXA4 [7] it was 9.96 upbm affinity estimate (log intensity, higher = more binding, comparable within an allelic series); with HOXA4 [9], 9.81 upbm affinity estimate (log intensity, higher = more binding, comparable within an allelic series); in the assay with HOXB4 [10], 7.15 upbm affinity estimate (log intensity, higher = more binding, comparable within an allelic series); in the assay with HOXA4 [12] it was 9.67 upbm affinity estimate (log intensity, higher = more binding, comparable within an allelic series); with HOXA4 [16], 9.89 upbm affinity estimate (log intensity, higher = more binding, comparable within an allelic series).
For the sequence CTCAATTC, the binding signal is 7.54 upbm affinity estimate (log intensity, higher = more binding, comparable within an allelic series) with HESX1 [1]; 7.59 upbm affinity estimate (log intensity, higher = more binding, comparable within an allelic series) in the assay with HESX1 [2]; 7.26 upbm affinity estimate (log intensity, higher = more binding, comparable within an allelic series) with HESX1 [4].
In the case of CAAATGGG, the binding signal with HESX1 [1] was 7.28 upbm affinity estimate (log intensity, higher = more binding, comparable within an allelic series); in the assay with HESX1 [2], 7.38 upbm affinity estimate (log intensity, higher = more binding, comparable within an allelic series); with HESX1 [3], 6.88 upbm affinity estimate (log intensity, higher = more binding, comparable within an allelic series); with HESX1 [5] it was 6.73 upbm affinity estimate (log intensity, higher = more binding, comparable within an allelic series).
Turning to ATTAGTGC, the binding signal with HESX1 [1] is 9.5 upbm affinity estimate (log intensity, higher = more binding, comparable within an allelic series); in the assay with HESX1 [2] it was 9.81 upbm affinity estimate (log intensity, higher = more binding, comparable within an allelic series); with HESX1 [4] it was 8.71 upbm affinity estimate (log intensity, higher = more binding, comparable within an allelic series); in the assay with HESX1 [5] it was 6.94 upbm affinity estimate (log intensity, higher = more binding, comparable within an allelic series).
With CCGCAAGG, the binding signal was 7.78 upbm affinity estimate (log intensity, higher = more binding, comparable within an allelic series) with HOXB4 [6] and 7.66 upbm affinity estimate (log intensity, higher = more binding, comparable within an allelic series) with HOXB4 [10].
On to GACGCCGC, for which the binding signal with HOXB4 [6] is 7.74 upbm affinity estimate (log intensity, higher = more binding, comparable within an allelic series); with HOXB4 [10] it was 7.51 upbm affinity estimate (log intensity, higher = more binding, comparable within an allelic series).
With ACTATAGA, the binding signal was 7.13 upbm affinity estimate (log intensity, higher = more binding, comparable within an allelic series) with HESX1 [1]; 7.13 upbm affinity estimate (log intensity, higher = more binding, comparable within an allelic series) with HESX1 [2]; 7.02 upbm affinity estimate (log intensity, higher = more binding, comparable within an allelic series) with HESX1 [4].
